Measured values as given in PubChem BioAssay.
Several values for one entry are separate records, joined by “and”; a condition that tells them apart may be missing. Equal values may be shown once. Activity calls are given as the source filed them.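 How the source made its calls, unless noted: active means compounds whose cell count with miR-34 switched on is under 0.7 times the count with it off; inactive means the rest.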

Legend:
[1] = sensitizers of A549 cells to miR-34 induction, primary screen, imaging, A549 dox-inducible miR-34, nuclei and caspase counts (AID 1347080); details: A549 miR-34 inducible, Hoechst nuclei count, 48 h
[2] = survival rescue of mitochondrial mutant cells in low glucose, primary screen, MELAS cybrids, Rieske KO mouse fibroblasts, CellTiter-Glo (AID 1508586;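 active means mean z-score across replicates of 1.96 or higher in either the MELAS or the Rieske mutant cell line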;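 further: z relative to plate mean and SD of compound and empty wells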)
[3] = stronger effect = lower value, cell number ratio, induced over uninduced
[4] = measured here: relative caspase fold change +Dox/-Dox
[5] = measured here: total cells with miR-34 induction, stronger effect = lower value
[6] = measured here: total cells without miR-34 induction
[7] = MELAS cybrid survival, CellTiter-Glo 48 h, stronger effect = higher value
[8] = Rieske KO mouse fibroblast survival, CellTiter-Glo 72 h
Further: test concentration not given here.

SMILES | fold change [1, 3] | fold change [1, 4] | cell count [1, 5] | cell count [1, 6] | z-score [2, 7] | z-score [2, 8]
O=c1[nH]c(=O)n(C2CC(O)C(CO)O2)cc1C(F)(F)F (stereo unspecified) | 1.15 (inactive) | 0.574 | 1670 | 1450 | -0.198 (inactive) | -0.513
C#C[C@@]1(OC(C)=O)CC[C@H]2[C@@H]3CCC4=CC(OC(C)=O)CC[C@@H]4[C@@H]3CC[C@@]21C (stereo partly specified) | 0.978 (inactive) | 0.478 | 8080 | 8260 | -0.279 (inactive) | -0.148
CC1C=CC=CC=CC=CC=CC=CC=CC(OC2OC(C)C(O)C(N)C2O)CC2O[C@@](O)(CC(O)CC(O)C(O)CCC(O)CC(O)CC(=O)OC(C)C(C)C1O)CC(O)C2C(=O)O (stereo partly specified) | 0.819 (inactive) | 1.3 | 6680 | 8160 | -0.196 (inactive) | 0.383
C[C@]12CCC(O)CC1=CCC1C2CC[C@]2(C)C(n3cnc4ccccc43)=CCC12 (stereo partly specified) | 0.927 (inactive) | 0.715 | 7740 | 8340 | -0.32 (inactive) | -0.165
C#C[C@@]1(O)CC[C@H]2[C@@H]3CCc4cc(O)ccc4[C@@H]3CC[C@@]21C | 0.952 (inactive) | 0.969 | 6120 | 6420 | 0.773 (inactive) | 0.776
CC(C)(C)NS(=O)(=O)c1cncc(-c2cc(F)c3nc(N)nn3c2)c1 | 0.874 (inactive) | 1.55 | 8160 | 9340 | -0.353 (inactive) | -0.161
CC(NC(=O)Cc1cc(F)cc(F)c1)C(=O)NC(C(=O)OC(C)(C)C)c1ccccc1 (stereo unspecified) | 0.856 (inactive) | 0.819 | 7300 | 8530 | -0.187 (inactive) | 0.801
CCNc1nc(Nc2cc(F)c(C(=O)N3CCOCC3)cc2OC)ncc1C(F)(F)F | 0.9 (inactive) | 0.418 | 8080 | 8970 | -0.325 (inactive) | -0.142
O=[N+]([O-])c1cn2c(n1)OCC(OCc1ccc(OC(F)(F)F)cc1)C2 (stereo unspecified) | 0.949 (inactive) | 0.871 | 6600 | 6960 | -0.338 (inactive) | 0.787
CC(=O)OCC(=O)[C@]12N=C(C)O[C@@H]1C[C@H]1[C@@H]3CCC4=CC(=O)C=C[C@]4(C)[C@@H]3C(O)C[C@@]12C (stereo partly specified) | 0.954 (inactive) | 1.27 | 5010 | 5250 | -0.0832 (inactive) | -0.272
CC(C=CC1=C(C)CCCC1(C)C)=CC=CC(C)=CC(=O)O | 0.957 (inactive) and 0.887 (inactive) | 0.963 and 0.861 | 6860 and 8040 | 7170 and 9070 | -0.296 (inactive) and 0.176 (inactive) | 0.231 and 0.975
CCC(=O)O[C@@]1(C(=O)SCF)C(C)C[C@H]2[C@@H]3CC(F)C4=CC(=O)C=C[C@]4(C)[C@]3(F)C(O)C[C@@]21C (stereo partly specified) | 0.849 (inactive) | 1.14 | 4990 | 5880 | -0.525 (inactive) | -0.481
CC(=O)ON=C1C(=O)N(Cc2cc(Cl)ccc2Cl)c2ccc(Cl)cc21 | 0.848 (inactive) | 0.441 | 7100 | 8370 | -0.0209 (inactive) | 1.12
NC1(C(=O)NC(CCO)c2ccc(Cl)cc2)CCN(c2ncnc3[nH]ccc23)CC1 (stereo unspecified) | 1.01 (inactive) | 0.36 | 7310 | 7200 | -0.334 (inactive) | -0.0673
O=S(=O)(NCCNCC=Cc1ccc(Br)cc1)c1cccc2cnccc12 | 0.834 (inactive) | 0.904 | 8100 | 9710 | -0.305 (inactive) | 0.0221
CN(CC1COCCO1)S(=O)(=O)Nc1ccc2ccc3ncc(-c4cnn(C)c4)cc3c(=O)c2c1 (stereo unspecified) | 0.745 (inactive) | 1.24 | 3290 | 4410 | 4.55 (active) | 2.15
OCC1OC(Oc2ccc(O)cc2)C(O)C(O)C1O (stereo unspecified) | 0.859 (inactive) | 1.01 | 7730 | 9000 | -0.228 (inactive) | 0.468
Cc1cc(Cn2cnc3c2CC(C(=O)O)N(C(=O)C(c2ccccc2)c2ccccc2)C3)ccc1N(C)C (stereo unspecified) | 0.92 (inactive) | 0.34 | 8010 | 8710 | 0.9 (inactive) | -1.41
Cc1ccc(CNc2ncnc3ccc(-c4ccc(CO)o4)cc23)o1 | 0.916 (inactive) | 0.52 | 7510 | 8210 | -0.414 (inactive) | 0.153
CC(=O)NC1C(N=C(N)N)C=C(C(=O)O)O[C@H]1C(O)C(O)CO (stereo partly specified) | 0.903 (inactive) | 0.622 | 9700 | 10700 | -0.333 (inactive) | 0.922
N#CCC(C1CCCC1)n1cc(-c2ncnc3[nH]ccc23)cn1 (stereo unspecified) | 1.03 (inactive) and 0.94 (inactive) | 0.563 and 1.09 | 8730 and 7580 | 8490 and 8060 | -0.347 (inactive) and -0.642 (inactive) | 0.0258 and -0.766
